Assay outcomes as filed in PubChem BioAssay.
Shown are actives, neighbours in structure and some others; about 3.2% of the full set was active somewhere.
TMEM16A inh – TMEM16A chloride channel inhibitors, primary screen, cell-based, HTS; Anoctamin-1 (Mus musculus), Q8BHY3; HEK293 TMEM16A/YFP iodide influx fluorescence, ionomycin; normalized B-score (activity score, 25-100; higher = stronger inhibition) at 10 µM; 310,000 tested, 1.2% active; AID 588511, 2011;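 active = ratio plate-corrected score three or more library SD toward inhibition, starting fluorescence score within five deviations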;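 note: score derived from kinetic fluorescence span divided by baseline fluorescence per well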
HDAC3 inh – HDAC3 deacetylase inhibitors, primary screen, biochemical, fluorescence, cell-free homogeneous; inhibition, % at 8.3 µM; 320,000 tested, 0.15% active; recombinant HDAC3, fluorogenic peptide/trypsin coupled; AID 2718, 2010; in the data active = inhibition above about 26%, passing the limit was not always enough
Target sequence (O15379 whole entry, looked up): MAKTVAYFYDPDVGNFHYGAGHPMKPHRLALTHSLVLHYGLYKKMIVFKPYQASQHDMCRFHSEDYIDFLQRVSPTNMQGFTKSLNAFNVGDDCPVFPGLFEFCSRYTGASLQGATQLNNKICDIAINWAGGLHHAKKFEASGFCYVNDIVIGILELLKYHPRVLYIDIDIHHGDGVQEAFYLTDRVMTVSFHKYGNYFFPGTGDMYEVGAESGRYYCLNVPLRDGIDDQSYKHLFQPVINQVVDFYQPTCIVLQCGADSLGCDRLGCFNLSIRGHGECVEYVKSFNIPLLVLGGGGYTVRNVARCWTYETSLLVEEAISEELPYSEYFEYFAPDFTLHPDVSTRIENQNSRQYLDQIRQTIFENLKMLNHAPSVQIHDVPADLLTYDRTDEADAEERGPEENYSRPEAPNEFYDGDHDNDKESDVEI
PHOSPHO1 inh – PubChem AID 1565. Phosphoethanolamine/phosphocholine phosphatase (Homo sapiens), Q8TCT1. recombinant PHOSPHO1, absorbance phosphatase assay. inhibition, % at 13.3 µM. 290,000 tested, 1.1% active; in the data active = inhibition above about 60%
CHT block – inhibitors of human choline transporter CHT; High affinity choline transporter 1 (Homo sapiens), Q9GZV3; CHT-expressing cells, membrane potential dye, choline response; stronger effect = lower value; B-score at 10 µM; 310,000 tested, 0.86% active;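 active = B-score over 3 SD under the library average, and starting fluorescence ratio not unusually high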;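 note: choline stimulus applied at its EC90 after an EC20 pre-addition; B-score computed on integrated fluorescence ratio after choline addition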
CHT PAM – CHT positive allosteric modulators, primary screen, cell-based, membrane potential dye, choline EC20. CHT-expressing cells; stronger effect = higher value; LV-AA mutant CHT in HEK293 cells. B-score at 10 µM. 310,000 tested, 0.49% active;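 active = initial fluorescence not abnormally high and integrated response B-score, plate-corrected, over 3 SD above library mean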
TMEM16A act – TMEM16A chloride channel activators or potentiators, primary screen, cell-based, HTS; HEK293 TMEM16A/YFP-H148Q/I152L, iodide quench fluorescence; stronger effect = lower value; B-score at 10 µM; Anoctamin-1 (Mus musculus), Q8BHY3; 340,000 tested, 0.3% active;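 active = fluorescence-ratio B-score plate-corrected deviation score at least 3 library SD below zero, with starting fluorescence score within 5 deviations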;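 note: channel opened by trigger with iodide after compound preincubation; score built on the fluorescence ratio of max minus min over baseline; more negative score means more quench and so TMEM16A activation or potentiation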
CHT act confirm – CHT activators, confirmation, cell-based, membrane potential dye, duplicate. shares compounds with CHT PAM. CHT-expressing cells, membrane potential dye fluorescence (FDSS); % of choline EC20–EC90 response window; HEK293 expressing CHT LV-AA mutant; choline added at its EC20. activation, % at 10 µM. 2,500 tested, 91% active. AID 504833, 2011;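 active = primary screen active, with duplicate mean activation above negative control mean plus 3 SD, cut at about 11% in these data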
HEK293 MP dye – membrane potential response in parental HEK293 cells, counter-screen for CHT activator project, cell-based, membrane potential dye; shares compounds with CHT PAM; membrane potential dye fluorescence (FDSS); measured after EC20 choline addition; ratio readout change at 10 µM, hits read low; 2,500 tested, 62% active; AID 623908, 2012;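 active = duplicate-averaged ratio beyond 3 SD from buffer wells, up or down, though filed actives are nearly all decreases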
Each line names hits and unclear results; the compound was inactive in the other large screens (follow-up assays come after a bar, where shown).

CCOc1ccc(NC(=O)CNC(=O)c2nn(-c3ccc(OC)c(OC)c3)c(=O)c3ccccc23)cc1	none
COc1ccc(OC)c(CNc2nc3ccccc3n2CCN2CCCCC2)c1	none | CHT act confirm 34 | HEK293 MP dye inactive
Cc1ccccc1Nc1c(-c2ccc(N3CCOCC3)cc2)nc2ncccn12	none | CHT act confirm 25 | HEK293 MP dye -53
Cc1cnccc1CN(C)C(=O)CC1C(=O)NCCN1CC1CCCCC1 (centres undefined)	CHT PAM 7.7 | CHT act confirm inactive | HEK293 MP dye inactive
C[N+](C)(C)CCCCCCCCCC[N+](C)(C)C	CHT PAM 7.8 | CHT act confirm 43 | HEK293 MP dye -52
COC(=O)Cn1c2ccc(C)cc2c2nc3ccccc3nc21	none (no result: TMEM16A inh, HDAC3 inh, CHT block, CHT PAM)
CCCN(CC(=O)Nc1ccccc1C)C(=O)c1oc2ccc(OCC)cc2c1C	none (no result: PHOSPHO1 inh)
Cc1cc2nc3c(=O)n(CCc4ccccc4)c(=O)[nH]c3nc2cc1N	none
CCCCOCCCNC(=O)C1c2ccccc2Oc2ccccc21	none
NNC(=O)c1ccc(-c2cccc([N+](=O)[O-])c2)o1	none | CHT act confirm 15 | HEK293 MP dye -23
COc1ccc(Nc2c(-c3ccc(C)cc3)nc3cnccn23)cc1	none | CHT act confirm 49 | HEK293 MP dye -28
Cc1cc(Cl)ccc1OC(C)C(=O)NCCc1ccc2c(c1)OCCO2 (centres undefined)	none | CHT act confirm inactive | HEK293 MP dye inactive
O=C(OCc1ccccc1)C1=NNC2C(=O)N(c3ccc(Br)cc3)C(=O)C12 (centres undefined)	none
COCCCNC(=O)c1cccc(S(=O)(=O)N2CC3(C)CC2CC(C)(C)C3)c1 (centres undefined)	none (no result: PHOSPHO1 inh)
CCCCc1n(CC(=O)c2ccc(Cl)cc2)c2ccccc2[n+]1C	none | CHT act confirm 14 | HEK293 MP dye inactive
C=CCn1c(SCC(=O)O)nnc1-c1cccc(Cl)c1	CHT PAM 6.6 | CHT act confirm inactive | HEK293 MP dye inactive
CCOC(=O)C1(CC2CC2)CCN(Cc2cn[nH]c2-c2cccc(F)c2)CC1	none | CHT act confirm 22 | HEK293 MP dye inactive
Cc1cccc(-c2cc3nc(C)c(C)c(NCCCn4ccnc4)n3n2)c1	none
COc1ccc(OCC(=O)Nc2ccc3c(c2)n(C)c(=O)n3C)cc1	none
Cc1ccc([N+](=O)[O-])cc1-c1ccc(/C=N/NC(=O)CN2CCOCC2)o1	none | CHT act confirm 51 | HEK293 MP dye -51
N=c1c2c(n(Cc3ccc(Cl)cc3)c3c1CCC3)CCC2	CHT PAM 8.1 | CHT act confirm 51 | HEK293 MP dye -42
Cc1nnc(SCc2ccccc2)[nH]c1=O	none
Cc1cc(NCCCn2ccnc2)n2nc(-c3ccc(Cl)cc3)cc2n1	CHT PAM 8.9 | CHT act confirm 38 | HEK293 MP dye -80
O=C1CC2(CCN(C(=O)c3cccc(Br)c3)CC2)Oc2ccccc21	CHT PAM 8.9 (no result: PHOSPHO1 inh) | CHT act confirm inactive | HEK293 MP dye inactive
CCc1nc2ccc(Cc3ccc4nc(CC)[nH]c4c3)cc2[nH]1	CHT PAM 7.1 | CHT act confirm 49 | HEK293 MP dye -52
Cc1cc(C)n2nc(-c3cccnc3)nc2n1	none | CHT act confirm 48 | HEK293 MP dye -51
COc1ccc2nc(N3CCOCC3)cc(C)c2c1	CHT PAM 8.4 | CHT act confirm 58 | HEK293 MP dye -57
